Each structure is given as a SMILES string. Hit rate of the full screen: of about 39,000 compounds, about 3,300 (8.5%) were called active. The full list was thinned out, with actives kept by preference.

This assay has as its system HepG2. Description: cytotoxicity call (relative viability < 0.9). The settings on record: 10 µM.
With `C[C@@H]1CN([C@H](C)CO)C(=O)c2cc(NC(=O)C3CC3)ccc2O[C@H]1CN(C)S(=O)(=O)c1cn(C)cn1`, the cytotoxicity call was “inactive”. On to `Cc1ccccc1-c1ccc2c(c1)O[C@H](CN(C)C(=O)Nc1ccc(C(F)(F)F)cc1)[C@H](C)CN([C@H](C)CO)S2(=O)=O`, for which the cytotoxicity call is “inactive”. For `COc1ccc(S(=O)(=O)Nc2ccc3c(c2)CC(=O)N([C@H](C)CO)C[C@@H](C)[C@@H](CN(C)Cc2ccc(-c4ccccc4)cc2)O3)cc1`, the cytotoxicity call was “active”. In the case of `C[C@H](CO)N1C[C@H](C)[C@H](CN(C)Cc2ccc(C(F)(F)F)cc2)Oc2ccc(NC(=O)CCCCCC(=O)Nc3ccccc3N)cc2C1=O` it was “inactive”. In the case of `CC(=O)NCCCC[C@@H]1NC(=O)[C@H]2C[C@@H](C(=O)NCCCCCCN(C)C)[C@@H](c3ccc(O)cc3)N2C1=O` it was “inactive”.

In the case of `Cc1noc(C)c1S(=O)(=O)Nc1ccc2c(c1)CC(=O)N([C@@H](C)CO)C[C@H](C)[C@H](CN(C)S(=O)(=O)c1ccc(Cl)cc1)O2`, the cytotoxicity call was “inactive”.

Consider `CC(C)C#Cc1ccc2c(c1)O[C@@H](CN(C)C(=O)Cc1ccccn1)[C@@H](C)CN([C@@H](C)CO)S2(=O)=O`, for which the cytotoxicity call is “inactive”. With `C[C@@H]1CN([C@H](C)CO)C(=O)Cc2cc(NC(=O)Cc3cn(C)c4ccccc34)ccc2O[C@H]1CN(C)Cc1ccc(Oc2ccccc2)cc1`, the cytotoxicity call was “inactive”. The value for `COc1ccc2c3c([nH]c2c1)[C@H](CO)N(C[C@]13CN(Cc2ccccc2)C1)S(=O)(=O)c1cn(cn1)C` was “inactive”; that for `COc1cc2c(cc1OC)C1C(=O)c3c(O)cc4c(c3OC1CO2)C=CC(C)(C)O4` (stereo not drawn) [alpha-TOXICAROL (dl) ] was “active”. The value for `C[C@@H]1CN([C@@H](C)CO)C(=O)Cc2cc(NS(C)(=O)=O)ccc2O[C@H]1CN(C)S(=O)(=O)c1ccccc1` was “inactive”. Take `CCc1nc2ccc(C(=O)NCCOc3ccc(OC)cc3)cn2c1N(CC)Cc1cccc(Br)c1`: the cytotoxicity call is “inactive”. The value for `C[C@@H]1CN([C@@H](C)CO)C(=O)c2cc(NC(=O)Cc3ccccc3)ccc2O[C@@H]1CN(C)C(=O)Nc1cccc2ccccc12` was “inactive”; that for `COc1ccc2cc1Oc1ccc(cc1)CC1c3cc(c(OC)cc3CCN1C)Oc1c(OC)c(OC)cc3c1C(C2)N(C)CC3` (stereo unspecified) was “inactive”. On to `C[C@@H]1CN([C@@H](C)CO)C(=O)Cc2cc(NS(=O)(=O)c3ccccc3)ccc2O[C@@H]1CN(C)Cc1ccc(Oc2ccccc2)cc1`, for which the cytotoxicity call was “active”.

In the case of `COc1ccccc1-c1cnc2c(c1)C(=O)N([C@@H](C)CO)C[C@H](C)[C@@H](CN(C)C(=O)c1ccncc1)O2`, the cytotoxicity call is “inactive”. The value for `Cn1c(=O)c2c(nc(S(C)(=O)=O)n2C)n(C)c1=O` was “active”.

For `C[C@H]1CN([C@@H](C)CO)C(=O)c2cc(NC(=O)Nc3cccc4ccccc34)ccc2O[C@H]1CN(C)S(=O)(=O)c1ccc(F)cc1`, the cytotoxicity call is “inactive”.

For `C[C@@H]1CN([C@H](C)CO)C(=O)c2cc(NC(=O)Nc3ccc(C(F)(F)F)cc3)ccc2O[C@@H](C)CCCCO[C@H]1CN(C)Cc1ccc2c(c1)OCO2`, the cytotoxicity call is “active”. The value for `Cc1noc(C)c1S(=O)(=O)Nc1ccc2c(c1)CC(=O)N([C@H](C)CO)C[C@@H](C)[C@@H](CN(C)S(=O)(=O)c1cccs1)O2` was “inactive”; that for `COc1cc2c(cc1-c1coc3c4c(ccc3c1=O)OC(C)(C)CC4)OCO2` was “inactive”.

`COc1ccc(S(=O)(=O)N(C)C[C@@H]2Oc3ccc(NS(=O)(=O)c4ccccc4)cc3C(=O)N([C@H](C)CO)C[C@H]2C)cc1`: the cytotoxicity call is “inactive”. The value for `CC(CN(C)C)CN1c2ccccc2CCc2ccccc21.O=C(O)C=CC(=O)O` (stereo unspecified) was “active”; that for `C[C@@H]1CN([C@@H](C)CO)C(=O)c2cc(C#CCN(C)C)cnc2O[C@@H]1CN(C)C(=O)Nc1ccccc1F` was “inactive”; that for `C[C@H]1CN([C@@H](C)CO)C(=O)Cc2cc(NC(=O)Nc3ccccc3)ccc2O[C@@H]1CN(C)Cc1ccc(C(=O)Nc2ccccc2N)cc1` was “inactive”. In the case of `COc1ccc(C(C)=O)c(O)c1` it was “inactive”; in that of `COc1ccc(S(=O)(=O)Nc2ccc3c(c2)C(=O)N([C@@H](C)CO)C[C@@H](C)[C@H](CN(C)S(=O)(=O)c2cn(C)cn2)OCCCC[C@@H](C)O3)cc1`, “inactive”; in that of `CO[C@H]1CN(C)C(=O)c2cc(NC(=O)Nc3ccccc3F)ccc2OC[C@@H](C)N(CCC(F)(F)F)C[C@@H]1C`, “inactive”.

Consider `O=C(C[C@@H]1CC[C@H]2[C@@H](COC[C@@H](O)CN2S(=O)(=O)c2cccc(Cl)c2)O1)NC1Cc2ccccc2C1`, for which the cytotoxicity call was “inactive”.

On to `COc1ccccc1CNC(=O)C[C@@H]1CC[C@H]2[C@@H](COC[C@H](O)CN2C(=O)Nc2ccc(Cl)cc2)O1`, for which the cytotoxicity call was “inactive”. Consider `C[C@@H]1CN([C@H](C)CO)C(=O)c2cc(NC(=O)NC3CCCCC3)ccc2O[C@@H](C)CCCCO[C@H]1CN(C)C(=O)Nc1ccc(F)cc1`, for which the cytotoxicity call is “inactive”. For the compound `C[C@H]1CN([C@@H](C)CO)S(=O)(=O)c2ccc(C#Cc3ccc(F)cc3)cc2O[C@@H]1CN(C)S(C)(=O)=O`, the cytotoxicity call is “active”. The value for `C[C@@H]1CN([C@H](C)CO)C(=O)c2cc(NC(=O)Nc3ccc(F)cc3)ccc2O[C@@H]1CN(C)CC1CCCCC1` was “inactive”; that for `C[C@H](CO)N1C[C@H](C)[C@@H](CN(C)CC2CCCCC2)OCc2ccccc2-c2c(n(C)c3ccccc23)C1=O` was “inactive”; that for `C[C@H](CO)N1C[C@H](C)[C@@H](CN(C)Cc2ccccc2)Oc2cc(C#CC(C)(C)O)ccc2S1(=O)=O` was “inactive”. In the case of `Cc1noc(C)c1S(=O)(=O)Nc1ccc2c(c1)C(=O)N([C@@H](C)CO)C[C@H](C)[C@@H](CN(C)Cc1ccc(C(F)(F)F)cc1)OCCCC[C@@H](C)O2` it was “inactive”. As for `Cc1ccc(S(=O)(=O)N(C)C[C@H]2OCCCC[C@H](C)Oc3ccc(NC(=O)NC4CCCCC4)cc3C(=O)N([C@@H](C)CO)C[C@H]2C)cc1`, the cytotoxicity call was “inactive”.

As to `Cc1ccccc1-c1ccc2c(c1)O[C@H](CN(C)C(=O)Nc1ccc(C(F)(F)F)cc1)[C@H](C)CN([C@@H](C)CO)S2(=O)=O`, the cytotoxicity call was “active”. The value for `C[C@@H]1CN([C@@H](C)CO)C(=O)c2cc(NC(=O)Nc3ccc4c(c3)OCO4)ccc2O[C@@H](C)CCCCO[C@@H]1CN(C)Cc1ccncc1` was “inactive”; that for `COc1c2ccoc2cc2oc(C)cc(=O)c12` was “inactive”; that for `C[C@@H]1CN([C@@H](C)CO)C(=O)c2cc(NS(=O)(=O)c3cccs3)ccc2O[C@@H]1CN(C)S(=O)(=O)c1cn(C)cn1` was “inactive”. Turning to `Cc1cncc2cccc(S(=O)(=O)NCCN(C/C=C/c3ccc(Br)cc3)C/C=C/c3ccc(Br)cc3)c12`, the cytotoxicity call was “inactive”. In the case of `Cc1ccc(S(=O)(=O)N(C)C[C@H]2Oc3ncc(C#CCC(C)C)cc3C(=O)N([C@H](C)CO)C[C@@H]2C)cc1` it was “inactive”; in that of `CO[C@@H](C(=O)N(C)C[C@@H]1OCc2ccccc2-c2c(n(C)c3ccccc23)C(=O)N([C@H](C)CO)C[C@@H]1C)c1ccccc1`, “inactive”; in that of `C[C@H]1CCCCO[C@H](CN(C)Cc2ccccc2)[C@@H](C)CN([C@@H](C)CO)C(=O)c2cc(NC(=O)Nc3ccccc3)ccc2O1`, “inactive”. The value for `C[C@H](CO)N1C[C@H](C)[C@H](CN(C)Cc2ccc(Oc3ccccc3)cc2)Oc2ccc(NC(=O)CCC(F)(F)F)cc2C1=O` was “inactive”; that for `CCOC(=O)C1=C(C)NC(c2ccccc2)=C(C(=O)OCc2ccc([N+](=O)[O-])cc2)[C@@H]1C#Cc1ccccc1` was “inactive”; that for `C[C@H]1O[C@@H](OC[C@H]2O[C@@H](O[C@H]3CC[C@]4(C)[C@H]5CCC6=C(CC[C@@]7(C(=O)O[C@@H]8O[C@H](CO)[C@@H](O)[C@H](O)[C@H]8O[C@@H]8O[C@H](CO)[C@@H](O)[C@H](O)[C@H]8O)CCC(C)(C)C[C@@H]67)[C@]5(C)CC[C@H]4C3(C)C)[C@H](O)[C@@H](O)[C@@H]2O)[C@H](O)[C@@H](O)[C@@H]1O` was “inactive”. `COc1ccc(-c2cc(C(F)F)nn2-c2ccc(S(N)(=O)=O)cc2)cc1F`: the cytotoxicity call was “inactive”. As to `COc1ccc(S(=O)(=O)Nc2ccc3c(c2)C(=O)N([C@@H](C)CO)C[C@H](C)[C@H](CN(C)Cc2ccc(C(F)(F)F)cc2)OCCCC[C@@H](C)O3)cc1`, the cytotoxicity call was “inactive”. The value for `Cc1ccc(S(=O)(=O)N(C)C[C@@H]2OCCCC[C@H](C)Oc3ccc(NC(=O)Nc4ccccc4)cc3C(=O)N([C@H](C)CO)C[C@H]2C)cc1` was “inactive”; that for `C[C@@H]1CCCCO[C@@H](CN(C)C(=O)Nc2cccc3ccccc23)[C@@H](C)CN([C@H](C)CO)C(=O)c2cc(NC(=O)c3ccccc3)ccc2O1` was “inactive”; that for `C[C@H](CO)N1C[C@H](C)[C@@H](CN(C)Cc2ccc(Oc3ccccc3)cc2)Oc2cc(Br)ccc2S1(=O)=O` was “inactive”.

Turning to `C[C@@H]1CN([C@@H](C)CO)C(=O)Cc2cc(NC(=O)C3CC3)ccc2O[C@H]1CN(C)S(=O)(=O)c1cccs1`, the cytotoxicity call was “inactive”. For the compound `COc1ccc(C[C@H](N)C(=O)N[C@H]2[C@@H](O)[C@H](n3cnc4c(N(C)C)ncnc43)O[C@@H]2CO)cc1`, the cytotoxicity call is “active”. The value for `CN1C(=O)c2cc(NC(=O)c3cccs3)ccc2OC[C@H]2O[C@@H](CC(=O)NCCN3CCCCC3)CC[C@@H]21` was “inactive”; that for `C[C@@H]1CN([C@H](C)CO)C(=O)c2cc(NC(=O)Nc3cccc4ccccc34)ccc2O[C@@H](C)CCCCO[C@@H]1CN(C)S(=O)(=O)c1cn(C)cn1` was “inactive”. In the case of `Cc1noc(C)c1S(=O)(=O)N(C)C[C@@H]1OCCCC[C@H](C)Oc2ccc(NC(=O)Nc3ccc(C(F)(F)F)cc3)cc2C(=O)N([C@H](C)CO)C[C@@H]1C` it was “active”. Turning to `CCn1c(=O)c(-c2cc(NC(=O)Nc3ccccc3)c(F)cc2Br)cc2cnc(NC)cc21`, the cytotoxicity call was “active”. On to `CC(C)N1C[C@@H](CNCc2ccc(Oc3ccccc3)cc2)Oc2c(NC(=O)c3ccncc3)cccc2C1=O`, for which the cytotoxicity call was “inactive”. Take `C[C@@H]1CCCCO[C@H](CN(C)C(=O)Nc2cccc3ccccc23)[C@@H](C)CN([C@H](C)CO)C(=O)c2cc(N(C)C)ccc2O1`: the cytotoxicity call is “inactive”. In the case of `O=C(NCc1ccccc1)OCCO` it was “inactive”. In the case of `C[C@H](c1cccnc1)N(C(=O)Nc1ccccc1)C1CCCCC1`, the cytotoxicity call was “active”.

Regarding `C[C@@H]1CCCCO[C@@H](CN(C)Cc2ccccc2)[C@@H](C)CN([C@@H](C)CO)C(=O)c2cc(NC(=O)Nc3ccc(C(F)(F)F)cc3)ccc2O1`, the cytotoxicity call is “active”. The value for `COc1ccc(S(=O)(=O)Nc2ccc3c(c2)C(=O)N([C@@H](C)CO)C[C@H](C)[C@@H](CN(C)CC2CCCCC2)OCCCC[C@H](C)O3)cc1` was “inactive”. As for `C/C=C/C(=O)c1cc(Cl)ccc1O`, the cytotoxicity call is “inactive”. As for `COc1ccc2c(O[C@H]3CCCC[C@@H]3OC)nccc2c1-n1ccnc1-c1c[nH]c2c(N)c(F)cc(C#N)c12`, the cytotoxicity call is “active”. In the case of `C[C@H]1CN([C@@H](C)CO)C(=O)c2cc(NS(=O)(=O)c3ccccc3)ccc2O[C@@H]1CN(C)Cc1ccc(-c2ccccc2)cc1` it was “inactive”.

Consider `C[C@H]1CN([C@@H](C)CO)C(=O)Cc2cc(NC(=O)CCC(F)(F)F)ccc2O[C@@H]1CN(C)S(C)(=O)=O`, for which the cytotoxicity call was “inactive”. In the case of `COc1ccc([Si](C)(C)[C@@H]2[C@@H](CCn3cc([C@H](O)c4ccccc4)nn3)O[C@]3(C(=O)N(Cc4ccc(N5C(=O)c6cccc7cccc5c67)cc4)c4ccccc43)[C@H]2C)cc1` it was “active”; in that of `Cc1coc2c1C(=O)C(=O)c1c-2ccc2c1CCCC2(C)C`, “active”.

The record behind these values is the antibiotic and cytotoxicity screens of Wong et al. (2023).
